Columns and labels:
Assay in all cases: PBM binding z-score (relative to random genomic background probes); higher = stronger binding; sequences stand for … in GC…GCGATTGACAGCGTAGAATGAAGG
[1] = tested on: FXR:RXRa (NR concentration 270 nM, RXRa partner concentration 90 nM)
How it was run: (§1)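 For binding z-scores, the reference was random background probes on custom Agilent 4×180K protein-binding microarrays. These arrays were incubated 1 h with ligand-free nuclear receptor dimers in PBS pH 7.4, 2% milk, 0.02% Triton X-100, 1 mM DTT, 0.2 mg/mL BSA and 0.4 mg/ml salmon testes DNA. Fluorescence was scanned after antibody detection of each partner (one per run) and regression-normalized.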

[2] = tested on: LXRa:RXRa (NR concentration 270 nM, RXRa partner concentration 90 nM)
How it was run: as §1

[3] = tested on: LXRa homodimer (NR concentration 270 nM)
How it was run: as §1

[4] = tested on: LXRb:RXRa (NR concentration 270 nM, RXRa partner concentration 90 nM)
How it was run: as §1

[5] = tested on: LXRb homodimer (NR concentration 270 nM)
How it was run: as §1

[6] = tested on: PPARa:RXRa (NR concentration 270 nM, RXRa partner concentration 90 nM)
How it was run: as §1

[7] = tested on: PPARg:RXRa (NR concentration 180 nM, RXRa partner concentration 90 nM)
How it was run: as §1

[8] = tested on: PPARg:RXRa 270nM:90nM, anti-RXR (NR concentration 270 nM, RXRa partner concentration 90 nM)
How it was run: as §1

[9] = tested on: PPARg:RXRa 30nM:10nM, anti-RXR (NR concentration 30 nM, RXRa partner concentration 10 nM)
How it was run: as §1

[10] = tested on: PPARg:RXRa 90nM:30nM, anti-RXR (NR concentration 90 nM, RXRa partner concentration 30 nM)
How it was run: as §1

[11] = tested on: PPARg:RXRa DBDmut IVT, anti-RXR (DBD mutation: RXRa K156A/R161A, NR concentration 270 nM, RXRa partner concentration 90 nM)
How it was run: as §1

[12] = tested on: PPARg:RXRa IVT, anti-PPARg (NR concentration 270 nM, RXRa partner concentration 90 nM)
How it was run: as §1

[13] = tested on: PPARg DBDmut:RXRa IVT, anti-PPARg (DBD mutation: PPARg1 K132A/R137A, NR concentration 270 nM, RXRa partner concentration 90 nM)
How it was run: as §1

[14] = tested on: PPARg DBDmut IVT, anti-PPARg (DBD mutation: PPARg1 K132A/R137A, NR concentration 270 nM)
How it was run: as §1

[15] = tested on: PPARg homodimer (NR concentration 180 nM)
How it was run: as §1

[16] = tested on: PXR:RXRa (NR concentration 270 nM, RXRa partner concentration 90 nM)
How it was run: as §1

[17] = tested on: PXR homodimer (NR concentration 270 nM)
How it was run: as §1

[18] = tested on: RARa:RXR (NR concentration 270 nM, RXRa partner concentration 90 nM)
How it was run: as §1

[19] = tested on: RARa homodimer (NR concentration 270 nM)
How it was run: as §1

[20] = tested on: RARb:RXRa (NR concentration 270 nM, RXRa partner concentration 90 nM)
How it was run: as §1

Row | Sequence | PBM binding z-score [1] | PBM binding z-score [2] | PBM binding z-score [3] | PBM binding z-score [4] | PBM binding z-score [5] | PBM binding z-score [6] | PBM binding z-score [7] | PBM binding z-score [8] | PBM binding z-score [9] | PBM binding z-score [10] | PBM binding z-score [11] | PBM binding z-score [12] | PBM binding z-score [13] | PBM binding z-score [14] | PBM binding z-score [15] | PBM binding z-score [16] | PBM binding z-score [17] | PBM binding z-score [18] | PBM binding z-score [19] | PBM binding z-score [20]
1 | CCGACTGGGGCATAAGGCTACCATAAGCCAGCCC | -0.264 | -0.169 | -0.35 | -0.67 | -1.17 | 0.356 | 1.55 | 2.13 | 0.339 | 1.84 | 2.4 | 2.19 | -1.08 | -1.23 | 0.226 | -0.731 | -0.51 | -0.184 | 0.133 | 0.337
2 | ACAGCCAGGTGAGTGAAGGTAACTCAGCTGGACG | 0.0409 | -0.362 | -0.936 | -0.925 | -1.03 | -0.248 | 0.164 | -0.463 | -0.822 | -0.5 | 0.411 | 0.424 | -0.718 | -0.566 | -0.774 | -0.607 | -0.722 | -0.11 | -0.431 | 0.179
3 | CCTTACGGGTCACTGCCAGGTTATAGCATTTGGA | 5.22 | 3.93 | 0.268 | 3.17 | 0.0184 | 4.86 | 4.05 | 4.26 | 1.23 | 2.88 | 3.11 | 3.87 | 0.0612 | -0.48 | 2.07 | 3.53 | 0.376 | 3.87 | 0.61 | 3.8
4 | TAGCCTAGGTCATTGGGCCACTATAGTACGCATC | 4.39 | 3.9 | 1.1 | 3.05 | 0.679 | 3.99 | 4.65 | 4.12 | 1.41 | 3.18 | 3.5 | 4.5 | 0.0417 | -0.0772 | 0.995 | 1.63 | -0.211 | 2.14 | -0.101 | 3.49
5 | GCTCGGAGGATAAGGTCAGAGCTTTGTCCGTAGA | 2.22 | 1.66 | -0.483 | 1.26 | -1.34 | 2.62 | 0.136 | 1.3 | -0.139 | 0.94 | -0.248 | 0.29 | -0.531 | -1.51 | 0.565 | 1.86 | -0.244 | 2.62 | -0.904 | 3.29
6 | ATCCCTAGGTAAAGTTCAGTGAAAGATCGATAGA | 0.939 | 1.71 | 1.52 | 1.19 | 0.53 | 1.8 | 2.37 | 3.48 | 1.57 | 3.25 | 0.383 | 1.01 | 0.372 | 0.771 | 1.6 | 1.63 | 2.29 | 0.943 | 1.49 | 2.39
7 | ATCTCTAGGTAACAAGTTCAGGGAAAGAGAGGAC | 1.08 | 1.19 | 0.665 | 1.09 | 1.23 | 1.97 | 1.74 | 2.3 | 1.06 | 1.99 | 3.5 | 3.06 | 1.15 | 2.01 | 1.61 | 1.74 | 1.82 | 1.32 | 1.58 | 1.69
8 | TCATATAGGTAATACAGGTGTAAGTCGGCATCTA | 1.11 | 1.19 | 0.352 | 0.876 | 0.401 | 1.28 | 1.06 | 2.23 | 3.93 | 3 | 3.63 | 2.43 | 1.94 | 1.17 | 1 | 0.767 | 0.343 | 0.844 | 1.25 | 0.255
9 | AGAATGAGGTTATGAAGATCAGGGAATTGCGGTC | 1.75 | 1.53 | 0.162 | 1.04 | -0.127 | 2.86 | 1.68 | 2.1 | 1.05 | 1.61 | 3.44 | 2.45 | 0.386 | -0.347 | 0.625 | 1.18 | 0.111 | 1.87 | 0.262 | 1.7
10 | ATGTCTAGGTAAAAGTTCAGTGAATCCCGAGGAT | 0.745 | 1.33 | 1.16 | 0.843 | 0.542 | 3.76 | 7.03 | 6.9 | 5.57 | 7.4 | 1.33 | 3.13 | 0.931 | 0.765 | 1.17 | 1.87 | 1.49 | 1.77 | 0.698 | 2.39
11 | ATCTCTAGGTAAAGATAGTTAAGTGAATGCAAAT | -0.0331 | 0.0561 | -0.0773 | 0.142 | 0.643 | -0.0582 | 0.771 | 0.421 | 0.415 | 0.236 | 1.79 | 1.42 | 0.229 | 1.6 | 0.449 | -0.33 | 0.0795 | -0.0694 | 0.927 | -0.0166
12 | CATACAGGGTCACCTAGGCCAGAGTAGGGACGGC | 6.41 | 4.26 | 0.036 | 3.35 | 0.688 | 5.64 | 6.1 | 5.1 | 2.1 | 3.77 | 1.55 | 4.32 | 1.86 | 1.64 | 1.65 | 3.56 | 0.395 | 4.49 | 0.259 | 4.41
13 | CGTCCAAGGTCAAAGTCAGTGAAAGAGACTCGAA | 7.61 | 5.36 | 0.709 | 4.03 | 1.64 | 5.87 | 5.41 | 5.32 | 1.82 | 4.19 | 3.22 | 3.56 | -0.516 | -0.183 | 2.62 | 3.72 | 0.349 | 4.01 | 1.36 | 5.14
14 | CAAACTAGGTCACCGGAAGGTGAAAGTCCGCATG | 4.95 | 3.97 | 0.466 | 3.14 | 0.0268 | 5.42 | 9.29 | 7.34 | 5.78 | 7.31 | 8.74 | 8.89 | 2.99 | 0.925 | 4.64 | 2.98 | 0.142 | 4.74 | 0.555 | 4.54

Source: the supplement of paper PMC6555819
